This is a sample that favours compounds with a hit; in the whole collection about 4.8% have one here.
SMARCA2 activ – increases SMARCA2 function in MMTV reporter cells; MG213 cells, MMTV-luciferase reporter, dexamethasone, overnight; activation, % at 9.1 µM; actives 1% (n = 370,000); AID 652017; in the data active = activation above about 7.8%;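 note: 0% = vehicle wells and 100% = reference activator wells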
DAX1 inh-1 – DAX1 (NR0B1) inhibition, primary screen; HEK293T StAR-luciferase reporter, SF-1/DAX-1 repression relief; AID 652010; inhibition, % at 6.8 µM; actives 1.1% (n = 370,000);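 active = inhibition above the mean over all tested compounds plus 3 SD, cut at about 3.6% in these data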;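 note: 0% = DAX-1 cells with DMSO and 100% = cells lacking DAX-1 with DMSO; higher inhibition means more luminescence from relief of DAX-1 repression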
DAX1 inh-2 – inhibits human nuclear receptor DAX1; P51843; HEK293 Gal4-DAX1 luciferase reporter, luminescence; inhibition, % at 6.75 µM; actives 0.99% (n = 340,000);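 active = inhibition above the mean over all tested compounds plus 3 SD, cut at about 4.2% in these data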;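 note: 0% = DAX1-transfected cells with DMSO and 100% = empty-vector control cells with DMSO; inhibition shows as a rise in luminescence from relieved DAX1 repression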
Target sequence (P51843 207-470 limits assumed): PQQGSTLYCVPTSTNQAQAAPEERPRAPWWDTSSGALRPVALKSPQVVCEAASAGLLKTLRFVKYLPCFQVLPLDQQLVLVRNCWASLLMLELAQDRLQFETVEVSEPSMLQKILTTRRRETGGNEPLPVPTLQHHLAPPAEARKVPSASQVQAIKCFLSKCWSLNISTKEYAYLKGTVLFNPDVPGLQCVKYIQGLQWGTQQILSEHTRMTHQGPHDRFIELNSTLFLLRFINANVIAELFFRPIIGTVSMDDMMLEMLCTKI
hcDAF-12 act – activators of H. contortus DAF-12 nuclear receptor. HEK293 hcDAF-12 lit1-tk-luc reporter, luminescence; 0% DMSO, 100% Δ7-dafachronic acid. activation, % at 6.8 µM. actives 1.4% (n = 370,000). AID 652067;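 active = activation above the mean of all tested compounds plus 3 SD, cut at about 5.5% in these data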;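 note: 100% = response to 3 µM Δ7-dafachronic acid high control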
ssDAF12 agonist – activators of S. stercoralis DAF-12 nuclear receptor; actives 1% (n = 370,000); activation, % at 6.8 µM; HEK293 ssDAF-12/GRIP1 lit1-tk-luc reporter, luminescence; % of 3 µM dafachronic acid response; AID 652126;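 active = activation above the mean over all tested compounds plus 3 SD, cut at about 0.9% in these data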;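 note: 0% = DMSO-only wells and 100% = 3 µM delta7-dafachronic acid wells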
hgDAF12 agonist – agonists of H. glycines DAF-12 nuclear receptor. activation, % at 6.8 µM. AID 687014. actives 1.8% (n = 370,000). HEK293 GAL4-hgDAF12 UAS-luciferase reporter, agonist luminescence; normalized to butyrate control;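 active = activation above a cutoff set at the mean of all screened compounds plus 3 SD, cut at about 10% in these data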;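 note: 0% = DMSO wells and 100% = sodium butyrate wells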
An asterisk follows results filed as active; / = no result shown.

SMILES	SMARCA2 activ	DAX1 inh-1	DAX1 inh-2	hcDAF-12 act	ssDAF12 agonist	hgDAF12 agonist
C#CCOCCOCCOCCNc1nc(N2CCN(C(=O)Cn3cc(CCCN=C(N)N)nn3)CC2)nc(N2CCN(C(=O)[C@H](Cc3ccc(O)cc3)n3cc(CCO)nn3)CC2)n1	/	/	/	-1.8	-0.9	3.6
Cc1ccc(C2C(C(=O)O)c3ccccc3C(=O)N2C)c(C)c1 (configuration not stated)	-0.8	0.7	-0.3	0.5	-1.4	-1.9
CC(C)COc1ccc(-c2nnc(-c3ccco3)o2)cc1	3.7	3.7*	-0.1	4.5	0.8	10.0
CCOc1ccc(CCN2C(=O)C(=O)N([C@@H](CC(C)C)CN3CCC[C@H]3CN3C(=O)C(=O)NC[C@@H]3Cc3ccccc3)C[C@@H]2Cc2ccc(O)cc2)cc1	-4.8	3.9*	/	0.3	-0.8	0.2
O=c1cc(N2CCc3ccccc32)[nH]c(=O)n1-c1ccc(Br)cc1	-0.9	1.3	-0.6	5.8*	-0.9	-0.9
Cc1ccccc1NC(=O)N1CCCC(c2nc(-c3ccc(C(C)C)cc3)no2)C1 (configuration not stated)	-1.8	0.3	-3.5	4.9	-0.3	10.5*
COc1cccc(/C(O)=C2/C(=O)C(=O)N(CCCN3CCOCC3)C2c2ccncc2)c1 (configuration not stated)	-2.0	-0.1	0.0	-1.9	-1.1	-1.0
O=C1c2ccccc2C(=O)C12OC2c1ccc(Cl)cc1Cl (configuration not stated)	-1.6	-0.4	1.3	4.6	1.5*	-0.6
CN1CCN(C(=S)c2ccc(-c3cccc([N+](=O)[O-])c3)o2)CC1	7.9*	1.6	7.9*	6.5*	-0.6	9.8
O=C(NCCc1ccccc1)C1CCN(S(=O)(=O)c2ccccc2)CC1	-0.3	0.1	0.0	-1.4	-0.2	-0.6
OCCCNc1ncnc2c1ncn2[C@H]1CN(Cc2ccc3c(c2)OCO3)C[C@@H](CO)O1	-2.4	-0.1	/	6.3*	-1.2	-0.9
Cc1ccc2c3c(c(SCC(=O)Nc4nonc4C)nc2c1)CCCC3	2.7	-0.4	1.1	-1.0	-0.9	10.6*
Cc1ccc(S(=O)(=O)N2CCOCC2)cc1NC(=O)C(c1ccc(Cl)cc1)C(C)C (configuration not stated)	-2.0	0.1	-1.8	-2.2	-1.2	-0.7
CCC(=O)Nc1ccc(-c2csc(NNC(C)=O)n2)cc1	-0.8	0.1	-0.4	0.9	0.9*	2.4
COc1ccc(OC)c(C2/C(=C(/O)c3ccc(C)cc3)C(=O)C(=O)N2Cc2ccco2)c1 (configuration not stated)	-0.6	0.1	1.5	2.3	0.0	1.7
COc1cc(NC(=O)C(C)C)ccc1NC(=O)c1cc2ccccc2o1	3.0	1.5	6.1*	0.1	-1.5	6.1
CCOC(=O)C(NC(=O)c1ccccc1)(OCc1ccc(F)cc1)C(F)(F)F (configuration not stated)	-0.5	-0.5	0.6	1.6	-0.2	11.8*
C/C(=C\C(=O)N1CCc2ccccc21)C(=O)O	-2.2	-0.5	4.3*	2.9	-0.1	0.7
CC(=O)Nc1nc(-c2ccc3ccccc3c2)cs1	6.4	2.0	2.9	4.9	-0.1	12.9*
Nc1ccc(S(=O)(=O)Nc2cnc3ccccc3n2)cc1	-4.6	0.7	-0.7	-2.6	-1.2	3.8
CC(NC(=O)C1CCCC1)c1ccccc1 (configuration not stated)	-2.1	0.1	-0.6	-2.5	-1.5	-1.6
CN(C)CCCN(C(=O)c1ccc(S(=O)(=O)N2CCc3ccccc32)cc1)c1nc2ccc(Cl)cc2s1	-1.1	1.5	0.2	0.1	-1.1	2.9
Cc1c(-c2ccc(Cl)cc2)oc(=O)c2c(N)n(-c3ccccc3)nc12	-3.9	-0.4	-2.4	-0.7	-0.8	1.8
Cc1ccc(NC(=O)NCCCCc2ccccc2)cc1	2.5	0.7	0.1	-0.2	-1.7	3.3
CN(C)S(=O)(=O)c1ccc(-c2cn3ccccc3n2)cc1	3.2	0.6	0.9	0.4	0.1	8.3
SMILES	SMARCA2 activ	DAX1 inh-1	DAX1 inh-2	hcDAF-12 act	ssDAF12 agonist	hgDAF12 agonist
COc1cc(Cl)ccc1OC1(C)CCN(Cc2ccc3ccccc3c2)C1 (configuration not stated)	-6.5	0.4	/	2.8	-1.1	-0.7
C=CC[C@@H](CC(=O)N[C@H](CO)Cc1ccccc1)C(=O)NCCOC(=O)[C@@H](CC=C)Cc1ccc(F)cc1	-1.3	-0.2	-0.9	-0.1	-1.3	-0.6
O=C1c2ccccc2/C(=C\c2ccc(O[C@@H]3CCCCO3)cc2)N1c1ccccc1	2.8	0.9	/	2.2	-1.4	10.5*
O=C(Cc1nc2ccccc2[nH]1)c1ccc(Cl)cc1	-0.3	0.9	3.3	0.8	-0.5	3.2
O=C1CCC(=O)N1c1ccc(NCCc2cccc(F)c2)c([N+](=O)[O-])c1	2.9	0.2	0.1	0.0	-1.2	-1.4
Cc1nc2c(-c3ccc(F)cc3)c(C)nn2c(C)c1CCC(=O)NCCN1CCOCC1	-2.7	0.2	-0.2	0.6	-1.1	-2.5
COc1ccc(C2c3c(ncn(Cc4ccco4)c3=N)Oc3ccc4ccccc4c32)cc1 (configuration not stated)	-3.7	-0.9	1.7	-1.9	-0.8	-3.7
Cc1ccc(Nc2nc(N)nc(CSc3nccn3C)n2)cc1	5.0	3.3	0.8	5.1	0.9*	11.1*
CCOC(=O)c1nnsc1Nc1ccc(C)c(C)c1	0.5	0.5	4.3*	1.7	-0.3	3.0
C(=NOCCc1ccccc1)c1ccncc1	3.1	0.7	0.6	0.9	1.3*	7.9
O=C(NCc1cccnc1)C1CCN(S(=O)(=O)c2cccs2)CC1	-1.3	-0.7	0.6	-0.4	-0.5	0.6
Cc1cc(NC(=O)CSCC(=O)Nc2nc3ccccc3[nH]2)no1	-1.0	2.6	0.6	5.8*	0.6	2.9
COc1ccc(C2N(c3ccc(F)cc3)C(=O)C3CCCN32)cc1 (configuration not stated)	-0.5	1.3	5.2*	0.1	-1.1	4.3
Cc1cccc(NC(=O)c2ncn3c2C(=O)NC[C@H]3C)c1	-4.1	-0.4	0.8	-1.2	-1.2	-0.2
Nc1nc(N)nc(COc2ccccc2)n1	0.7	1.3	4.7*	2.3	0.2	11.2*
N#Cc1nc(COc2ccccc2)oc1NCCN1CCOCC1	-0.6	1.0	0.3	1.7	-1.1	0.3
Clc1ccc(-c2nc3ccccn3c2CN2CCCCC2)cc1	-4.1	-1.9	-2.4	-4.9	-3.0	-8.7
N/C(=N\NC(=O)c1ccccc1)c1cc2ccccc2oc1=O	3.3	1.8	-0.3	-0.1	0.5	12.2*
CC(=O)Nc1cccc(C(C)C2=CCCCC2)c1 (configuration not stated)	7.8*	-0.1	/	-1.1	-1.2	3.6
CC(NC(=O)NC(N)=O)(C(F)(F)F)C(F)(F)F	0.4	-0.2	5.5*	-2.5	-1.2	2.0
O=C(COc1ccc(Cl)cc1Cl)OCC(=O)N1CCCc2ccccc21	0.6	0.8	9.8*	4.7	0.7	3.8
Cc1ccc2nc3c(cc2c1)c(NC(=O)c1cccnc1)nn3C	0.6	0.8	0.0	1.3	-0.8	1.0
O=C(Cc1csc(-c2cccc(F)c2)n1)Nc1cccc(S(=O)(=O)NC2=NCCC2)c1	-2.2	-1.6	0.4	0.7	-1.6	-0.9
c1ccc2c(c1)Cn1nnnc1-2	/	/	1.0	/	/	/
CCSc1ccc(-c2cccc([N+](=O)[O-])c2)nn1	0.5	2.1	0.1	6.2*	-0.2	13.1*

Assay outcomes deposited in PubChem BioAssay by The Scripps Research Institute Molecular Screening Center.
